High-throughput results (PubChem BioAssay)
An excerpt weighted towards active compounds, which were near 1.8% of everything screened.
SUMO Mot1 rescue = blocks SUMOylation pathway, rescuing yeast Mot1-301 growth. S. cerevisiae Mot1-301 growth rescue, ATP luminescence, 38.5C; percent above DMSO median, 100 means doubled. growth rescue, % at 18.8 µM. 1% of 320,000 active;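 active means every valid replicate shows activation above 250% relative to neutral control wells; inactive means the rest, any valid replicate at or below 250%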
NALP1 inh = inhibitors of NALP1 inflammasome in yeast | S. cerevisiae NALP1/ASC/caspase-1 growth, X-gal OD620, 72 h | inhibition, % at 10 µM | 0.61% of 280,000 active | AID 2071; in the data active means inhibition mostly above about 24%, no sharp cut-off; inactive means mostly below about 32%
NALP3 yeast inh = inhibitors of NALP3 inflammasome in yeast. Yeast reconstituted NLRP3/ASC/caspase-1, beta-gal luminescence, 24 h. AID 2825. inhibition, % at 10 µM. 0.39% of 330,000 active;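 active means inhibition of 50% or more; inactive means inhibition below 50%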
PolyA inhibitor = yeast polyadenylation inhibition. S. cerevisiae SKY197-pL101 polyadenylation reporter, beta-gal luminescence; efflux-impaired pdr1/pdr3 knockout yeast; score 100 = 6 SD above DMSO. activity score, % at 12 µM. 0.02% of 300,000 active. AID 1875;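 active means lowest replicate activity score at least 50, where 100 means six control SD above control mean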;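 further: yeast exposed to compound for 9 h at 30 °C; higher score means more reporter readthrough which indicates perturbed polyadenylation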
NALP3 yeast conf = NALP3 inhibition confirmation in yeast | 81% of 1,300 active | yeast expressing human NALP3, luminescence | shares compounds with NALP3 yeast inh | inhibition, % at 10 µM; in the data active means inhibition above about 48%
Casp1-ASC yeast = caspase-1-ASC yeast counter-screen hit; yeast expressing Caspase-1-ASC, luminescence counter screen; shares compounds with NALP3 yeast inh; AID 488784; 66% of 1,000 active; inhibition, % at 10 µM
NALP3 retest = confirmation retest of NALP3 inhibitors in yeast | 53% of 1,000 active | AID 488794 | inhibition, % at 10 µM | shares compounds with NALP3 yeast inh | yeast expressing human NALP3, luminescence read-out
Hits are given with their value; n = inactive; x = not tested or not shown. Unless noted, no stated cut-off is given here; in the data, active means inhibition above about 50%; inactive means the rest.

SMILES | SUMO Mot1 rescue | NALP1 inh | NALP3 yeast inh | PolyA inhibitor | NALP3 yeast conf | Casp1-ASC yeast | NALP3 retest
Cc1ccc(NC(=O)Cn2cccc2)c(Br)c1 | n | n | n | n | x | x | x
COc1cc([N+](=O)[O-])cc(/C=N/NC(=O)CSc2nnc(-c3ccccc3)n2C)c1O | n | x | n | n | x | x | x
Cc1noc(C)c1C(=O)Nc1nc2ccc(Cl)cc2s1 | n | n | 58 | n | 72 | 71 | 58
CC1(C)C[C@H](O)[C@@]23C[C@@H](OC2=O)[C@]2(C)C(=CCC4[C@@]5(C)CC[C@H](O)C(C)(C)C5CC[C@]42C)[C@@H]3C1 (stereo partly specified) | n | x | 51 | n | 68 | n | n
CN(C)c1oc(/C=C/c2ccccc2)nc1C#N | n | n | 54 | n | n | 57 | 50
Cc1cc(C)c2c(N)c(-c3nc4ccccc4[nH]3)sc2n1 | n | n | 50 | n | 62 | n | n
O=C1c2ccccc2C(=O)C12OC2c1ccc(Cl)cc1 (stereo unspecified) | n | n | n | n | n | x | x
Cc1ccc(O)c(-c2cc(C(F)(F)C(F)F)nc(-c3ccccc3)n2)c1 | n | n | n | n | x | x | x
